± gives the standard deviation.
Experiments:
Streptococcus suis HE06 = test: percent growth relative to DMSO control; higher = less growth inhibition; settings: 10 µM; incubation time 18 h
Description: (§1)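 CLSI broth microdilution: 5x10^4 CFU of Streptococcus suis (strain P1/7 or HE06) incubated with 10 µM Pathogen Box compound in cation-adjusted Mueller Hinton broth, 37 °C, 5% CO2, 18 h. Growth read as OD600 and expressed as percent of the DMSO-treated control (100%); mean ± SD of three independent experiments.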

Streptococcus suis P1/7 = test: as above; settings: 10 µM; incubation time 18 h
Description: as §1

Compound | percent growth (Streptococcus suis HE06) | percent growth (Streptococcus suis P1/7)
CCOC(=O)c1cc(-c2csc(Nc3c(C)cc(C)cc3C)n2)on1 | 91.3 ± 6% | 108 ± 60%
CC1=Nc2ccc(Cl)cc2C(c2ccccc2)N1CCNC(=O)CN(C)C (stereo not given) | 84.8 ± 4.2% | 84.5 ± 16%
OCc1ccc(-c2cncc(Nc3cccc(Cl)c3)c2)cc1 | 88 ± 13% | 69.8 ± 33%
c1coc(CNc2nc(N3CCCCC3)nc3ccccc23)c1 | 78 ± 7.8% | 89 ± 32%
CN1CCN(c2cc(-c3ccc(F)cc3)nc(-c3ccncc3)n2)CC1 | 83.6 ± 3.7% | 89.1 ± 28%
CNCCC(Oc1ccc(C(F)(F)F)cc1)c1ccccc1 (stereo not given) | 104 ± 4% | 98.5 ± 39%
CC[C@@H]([C@H](C)O)n1ncn(-c2ccc(N3CCN(c4ccc(OC[C@@H]5CO[C@@](Cn6cncn6)(c6ccc(F)cc6F)C5)cc4)CC3)cc2)c1=O | 76.2 ± 4.8% | 77.5 ± 0.79%
Cc1ccccc1CN1CCC(O)(c2ccc(Cl)c(C(F)(F)F)c2)CC1 | 93.7 ± 15% | 102 ± 50%
O=C(N[C@H](Cc1ccccc1)C(=O)Nc1ccccc1N1CCOCC1)c1cccs1 | 92.7 ± 9.4% | 85.8 ± 16%
CCCCN(CCCC)c1c(C#N)cc(S(=O)(=O)Nc2ccccc2)cc1C#N | 86.6 ± 25% | 69.8 ± 27%
Cc1cc(Cl)c(S(=O)(=O)N2CCCC2)cc1OCC(=O)NC1CCCCC1 | 87.7 ± 22% | 63.6 ± 18%
Cn1ccnc1CNCCS(=O)(=O)c1cccc(Nc2ccc(-c3cccc(F)c3)cn2)c1 | 91.4 ± 14% | 35 ± 38%
Nc1ncnc2c1ncn2[C@@H]1O[C@H](COS(=O)(=O)NC(=O)c2ccccc2O)[C@@H](O)[C@H]1O | 97.4 ± 8.2% | 78.6 ± 9.8%
c1ccc2c(c1)CN(CC1CC1)CC1(CCN(Cc3c[nH]c4cnccc34)CC1)O2 | 85.1 ± 15% | 91.8 ± 5.5%
Cc1nn(C(=O)Nc2cccc(C(F)(F)F)c2)c(C)c1Sc1ncccn1 | 25.4 ± 40% | -0.122 ± 0.21%
O=C(NCCc1ccn(-c2ccccc2)n1)C1CCCCC1 | 97.3 ± 2.1% | 95 ± 23%
CC(C)(C)n1nc(Cc2cccc3ccccc23)c2c(N)ncnc21 | 90.1 ± 3.1% | 87.7 ± 16%
Cc1nn2c(=O)c3c([nH]c2c1-c1ccc(Cl)cc1)CCCC3 | 0.386 ± 8.7% | 12.7 ± 22%
CC1CCCCN1C(=O)NCCc1coc(-c2ccc(F)cc2)n1 (stereo not given) | 79.5 ± 6.9% | 120 ± 87%
Nc1ccc(C(=O)Nc2ccc(-c3nc4ccccc4o3)cc2)cc1 | 105 ± 4.4% | 92.6 ± 17%
CS(=O)(=O)c1ccc(C(=O)N(CC2CCCO2)c2nc3ccccc3s2)cc1[N+](=O)[O-] (stereo not given) | 91.7 ± 7.5% | 108 ± 18%
O=C(c1ccc(F)cc1)N(CCNc1ccccc1)c1ccccc1 | 106 ± 17% | 122 ± 66%
Cc1nc(-c2ccccn2)nc(NCCc2ccc(S(C)(=O)=O)cc2)c1Cl | 131 ± 60% | 73.3 ± 11%

Compound | percent growth (Streptococcus suis HE06) | percent growth (Streptococcus suis P1/7)
Nc1nccc2ccc(Oc3ccncc3)cc12 | 97.4 ± 7% | 84.2 ± 8.7%
COc1cccc(-c2cc3c(Nc4cccnc4)nccc3[nH]2)c1 | 226 ± 230% | 83.9 ± 23%
c1ccc(Oc2ccc(-c3cc(CN4CCOCC4)[nH]n3)cc2)cc1 | 90.8 ± 3.9% | 95.7 ± 15%
Cc1nnc(NCc2cccc(Cl)c2)c2ccccc12 | 80.1 ± 8.7% | 85.4 ± 29%
COc1ccc(-c2nnc3ccc(-c4cccc(C(C)C)c4)cn23)cc1OC | 97.1 ± 15% | 68 ± 20%
COc1ccc(OC)c(NCc2ccc3nc(N)nc(N)c3c2Cl)c1 | 4.05 ± 6.3% | 2.34 ± 1.3%
COc1ccccc1C(C)NCC(=O)Nc1cc(C(F)(F)F)ccc1Cl (stereo not given) | 86.8 ± 5.4% | 112 ± 23%
CN1CCCC1CCO[C@](C)(c1ccccc1)c1ccc(Cl)cc1 (stereo not given in full) | 86.3 ± 9.2% | 78.1 ± 43%
CCCNC(=O)N1CCC2(CC1)CC(=O)c1cc(C)ccc1O2 | 87.9 ± 23% | 61.5 ± 9.9%
COc1ccc(C2CC(c3cccs3)=NN2C(=O)c2ccco2)cc1OC (stereo not given) | 75.4 ± 3% | 99.7 ± 26%
O=C(COc1cccc(F)c1)Nc1nc(-c2ccccn2)cs1 | -0.0745 ± 0.086% | 3.07 ± 5.3%
Cc1cnc(N2CCN[C@@H](Cc3ccccc3)C2)nc1Oc1ccc(-n2ccnc2)cc1 | 98.9 ± 9.1% | 109 ± 29%
O=C(Nc1nnc(-c2ccc(Cl)s2)o1)c1ccc(Cl)s1 | 1.06 ± 1.1% | 3.26 ± 4.9%
Cc1nnc(NC(=O)c2cn(-c3ccccc3)nc2-c2ccccc2C)o1 | 0.31 ± 0.38% | 0.18 ± 0.31%
O=C(Nc1ccc(N2CCNCC2)nc1)c1oc(-c2ccccc2)nc1C(F)(F)F | 93.7 ± 20% | 63.6 ± 18%
CCOc1ccccc1C(=O)Nc1cccc(-c2nc3ncccn3c2C)c1 | 88.1 ± 24% | 71.6 ± 8.8%
COc1cc(C2=NCCN2)ccc1-n1cc(-c2cccc(C3=NCCN3)c2)nn1 | 99.7 ± 40% | 63.4 ± 23%
CCOc1ccccc1NC(C)C(=O)Nc1cc(C(F)(F)F)ccc1N1CCOCC1 (stereo not given) | 115 ± 20% | 109 ± 31%
CN(C)c1cc(NC(=O)Nc2ccccc2)c2ccccc2n1 | 105 ± 8.6% | 87 ± 34%
CS(=O)(=O)c1cccc(-c2cnc3[nH]cc(-c4ccc(CCC(=O)O)cc4)c3c2)c1 | 68.7 ± 5.5% | 52.9 ± 34%
COc1ccc(-c2cnc3cnc(-c4cccc(OC(C)C)c4)cn23)cc1 | 59 ± 50% | 25.7 ± 45%
O=C(Cn1ccnc1[N+](=O)[O-])NCc1ccccc1 | 79.1 ± 10% | 114 ± 48%

— the supplement of paper PMC7866885, “A novel bicyclic 2,4-diaminopyrimidine inhibitor of Streptococcus suis dihydrofolate reductase” (PeerJ, 2021)
